ALDH1A1 block: qHTS Assay for Inhibitors of Aldehyde Dehydrogenase 1 (ALDH1A1) | Aldehyde dehydrogenase 1A1 (Homo sapiens), P00352 | Purified ALDH1A1, NADH fluorescence, propionaldehyde substrate | Potency, µM (titrated, usually from 75.3 µM), actives largely listed as inhibitors | 220,000 compounds, 7.3% hits
PNC inhibitor: High Content Assay for Compounds that inhibit the Assembly of the Perinucleolar Compartment | 140,000 compounds, 3.1% hits | PC3M PTB-GFP, PNC prevalence imaging, 16 h; stronger effect = lower value | AID 2417, 2010 | activity change (PNC), negative = inhibition, % at 10 µM;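 active = readout at or below -70, meaning at least 70% loss of cells showing the perinucleolar compartment, a nuclear body marking cancer cells; inconclusive = readout between -30 and a set limit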
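Compounds are pinned in duplicate onto adhered PC3M cells stably expressing GFP-tagged PTB and incubated 16 h at 37 C. Cells are then fixed, nuclei stained with Hoechst, and PNC-positive cells counted.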
HPGD block: qHTS Assay for Inhibitors of HPGD (15-Hydroxyprostaglandin Dehydrogenase) | 15-hydroxyprostaglandin dehydrogenase [NAD(+)] (Homo sapiens), P15428 | purified HPGD, NADH fluorescence kinetic, PGE2 substrate | Potency, µM, actives largely listed as inhibitors | 150,000 compounds, 4.3% hits | AID 894, 2007
Target sequence (P15428 whole entry, looked up): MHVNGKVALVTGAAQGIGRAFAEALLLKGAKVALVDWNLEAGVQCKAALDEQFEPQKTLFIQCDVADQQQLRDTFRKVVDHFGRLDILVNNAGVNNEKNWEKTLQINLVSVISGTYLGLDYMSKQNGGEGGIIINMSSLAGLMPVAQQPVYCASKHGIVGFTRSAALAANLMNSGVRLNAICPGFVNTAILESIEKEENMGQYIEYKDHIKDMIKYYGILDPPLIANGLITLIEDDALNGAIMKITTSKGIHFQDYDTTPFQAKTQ
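NADH formation kinetics: reaction with 30 uM PGE2 and 1 mM NAD+ (final), 20 nM enzyme, Tris-HCl pH 8 with Tween 20, after 15 min compound preincubation at room temperature. Fluorescence change, last versus first of five reads.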
Of the large screens only hits and unclear results are named; the others gave an inactive call. In the library only some 11% were active in any assay of this set; here they are far more common. Unless noted, calls come from the whole dose curve; as a rule, active = well fitted inhibition curve with a large enough effect (not every such curve was filed as active); inconclusive = small, poorly fitted or top-dose-only effect, or another doubt; inactive = no such curve, though single readings can be large or run the other way.

O=C(O)[C@@H]1Cc2ccccc2N1	none (no result: PNC inhibitor, HPGD block)
Cc1nn(C)c(C)c1NC(=O)c1ccnn1C	ALDH1A1 block 17.8µM
CCOC(=O)N1CCC(NC(=O)CCc2c(C)nc3ncnn3c2C)CC1	none
CCCc1c(C)c2cccc(C)c2[nH]c1=O	none
O=S(=O)(Nc1ccc(N2CCCCC2)cc1)c1ccccc1	none
Cc1ccc2c(c1)N(CCC(=O)NCc1cccnc1)C(=O)CO2	none
Cc1cccc(NC(=O)CSc2nnc(CNC(=O)c3ccc(S(=O)(=O)N(C)C)cc3)n2-c2ccccc2)c1	ALDH1A1 block 7.1µM
C=CC[C@H]1CC(Cc2ccccc2)=C[C@H](CC=C)N1	ALDH1A1 block inconclusive, PNC inhibitor -81
O=C(N/C=N/OCc1ccc(Cl)cc1Cl)NOCc1ncc(C(F)(F)F)cc1Cl	none
COCC(=O)N1CCc2nc(-c3ccccc3)c3c(c2C1)CO[C@@H](C)C3	none (no result: PNC inhibitor)
CC(C)NS(=O)(=O)c1ccc2c(c1)NCC2	PNC inhibitor inconclusive
O=C(OC(C(=O)NCc1cccs1)c1ccccc1Cl)c1ccco1 (stereo not drawn)	PNC inhibitor inconclusive
O=C(CN1C(=O)c2ccccc2C1=O)Nc1ccccc1C(=O)NC1CCCCC1	none
Cc1c(Br)cc(C(=O)NCc2ccco2)c(C)c1C	ALDH1A1 block inconclusive, PNC inhibitor inconclusive, HPGD block 25µM
c1ccc(-c2ccccc2OCCCN2CCCCC2)cc1	ALDH1A1 block inconclusive
CC12C=C(/C=C/c3ccc(F)cc3)C(C)(C1)C(c1ccc(F)cc1)CC2=O (stereo not drawn)	none (no result: PNC inhibitor, HPGD block)
CCCn1c(-c2ccc(F)cc2)nc2c(NCCCN3CCCCC3C)nc(C)nc21 (stereo not drawn)	ALDH1A1 block inconclusive (no result: PNC inhibitor)
CCOC(=O)CSc1nn(C)c(=S)s1	ALDH1A1 block inconclusive, HPGD block inconclusive
CC(=O)NNc1cccc(Cl)n1	ALDH1A1 block inconclusive
COc1ccc(-n2c(Cc3cccn3C)nnc2SCC(=O)Nc2nccs2)cc1	ALDH1A1 block inconclusive, PNC inhibitor -114
Cc1cc(C(=O)N/N=C/C=C/c2cccc([N+](=O)[O-])c2)n[nH]1	none (no result: PNC inhibitor, HPGD block)
C[N+]1(C)CCC(=C2c3ccccc3CC(=O)c3sccc32)CC1	ALDH1A1 block 7.08µM, HPGD block inconclusive
O=C(O)CC(C(=O)O)c1cn(Cc2ccccc2)c2ccccc12 (stereo not drawn)	ALDH1A1 block 11.2µM
COC(=O)c1ccccc1NC(=O)N1CCN(c2ccc(OC)cc2)CC1	none (no result: PNC inhibitor, HPGD block)
Cc1cccc(NC(=S)N/C(=N/S(=O)(=O)c2ccccc2)c2ccccc2)c1	ALDH1A1 block 22µM, HPGD block inconclusive
O=c1c(-c2ccc(F)cc2)nc2cncnc2n1Cc1ccc(F)cc1	none (no result: PNC inhibitor, HPGD block)
CN(C)S(=O)(=O)c1ccc(C(=O)OCC(=O)NC(=O)NCc2ccccc2)cc1	none
O=C(COC(=O)CCCSc1nc2ccccc2[nH]1)Nc1ccc(Cl)cc1	none
CC1=C(C(=O)Nc2ccccc2)C2(CCCCC2)C(C(N)=O)C(=S)N1 (stereo not drawn)	none
Cc1cc(C(=O)NCCc2ccc(Cl)cc2)no1	none (no result: PNC inhibitor, HPGD block)
CCc1cccc(CC)c1NC(=O)C1SC(=Nc2ccccc2C)C(c2nc3ccccc3s2)=C1N (stereo not drawn)	none
CCOc1ccc(S(=O)(=O)Nc2cc(S(=O)(=O)N(CC)CC)ccc2N2CCCC2)cc1	ALDH1A1 block 0.79µM, PNC inhibitor -121
COCCN(C(=O)Nc1ccc(OC)cc1OC)C1CCN(C(C)C)CC1	ALDH1A1 block inconclusive
CCOCCCN(C(=O)Nc1ccc(CC)cc1)C1CCN(C(C)=O)CC1	PNC inhibitor inconclusive
CCc1ccccc1NS(=O)(=O)c1ccc2[nH]cc(C(=O)NC3CCCC3)c(=O)c2c1	ALDH1A1 block 20µM
NNC(=O)c1ccc(CSc2nc3ccccc3s2)cc1	ALDH1A1 block 3.5µM (no result: PNC inhibitor, HPGD block)
O=C(CCc1ccccc1)NC(NC(=S)Nc1ccc(Cl)cc1)C(Cl)(Cl)Cl (stereo not drawn)	none
CCOc1ccc(NC(=O)NNC(=O)c2ccc(CC)s2)cc1	none (no result: PNC inhibitor, HPGD block)
CCOC(=O)/C(C#N)=C/c1cc2ccccc2nc1N1CCOCC1	ALDH1A1 block 25µM
C=CCOc1ccc(C2NC(=S)NC(C)=C2C(=O)c2ccccc2)cc1OC (stereo not drawn)	ALDH1A1 block inconclusive
CCCOC1(NC(=O)c2ccccc2)C(C)=CC(=O)C=C1C	none
CCC1(C)Nc2ccccc2C(=O)N1O (stereo not drawn)	HPGD block 25µM
Clc1ccc(CNc2nnnn2-c2ccccc2)c(Cl)c1	none
O=C(Nc1ccc2c(c1)OCO2)C1CCCN1C(=O)OCc1ccccc1 (stereo not drawn)	ALDH1A1 block inconclusive, PNC inhibitor -126.5
C[C@@H](N)C1CCC(C(=O)Nc2ccncc2)CC1 (stereo partly drawn)	none (no result: PNC inhibitor)
CCOC(=O)Nc1cc(NC(=O)OCC)c(C)nc1C	none (no result: PNC inhibitor, HPGD block)
CCOC(=O)c1c(NC(=O)C(Sc2ccccc2)c2ccccc2)sc(C(N)=O)c1C (stereo not drawn)	ALDH1A1 block 14µM, HPGD block 28µM

High-throughput results (PubChem BioAssay)
